Compound activity: PubChem BioAssay, Broad Institute
Most compounds without a hit are left out; they make up all but 2.2% or so of the library.
PvdQ acylase = blocks Pseudomonas aeruginosa PvdQ acylase activity. purified PvdQ acylase, fluorescence plate reader. inhibition, % at 10 µM. 0.063% of 340,000 active; in the data active means inhibition above about 30%, passing the limit was not always enough
Statin myotox sup = suppression of simvastatin myotoxicity; AID 602340; C2C12 myotubes + simvastatin, ATP luminescence, 48 h; scaled: DMSO 0, geranylgeraniol control 100; 0.78% of 330,000 active; rescue of ATP level, % at 7.49 µM;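 active means mean ATP rescue above about 67%, or every replicate alone reaching that limit, limit read from the data, passing the limit was not always enough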;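 further: myotubes were challenged with 10 µM simvastatin during compound exposure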
PGC1a acetyl inh = lowers PGC1a acetylation signal in U2OS cells; AlphaScreen anti-acetyl-lysine; with virally co-expressed GCN5 acetyltransferase; inhibition, % at 15.6 µM; 0.17% of 350,000 active; AID 651687;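 active means every replicate shows inhibition of at least 40%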
miR-122 sensor = miR-122 inhibition in Huh7 cells; activation (reporter increase), % at 12.5 µM; 0.3% of 340,000 active; Huh7 miR-122 Renilla luciferase sensor, 48 h; neutral wells = 0, positive control = 100;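 active means mean replicate activation score at least 90 and every replicate individually at or above 90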;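 further: higher luciferase means less miR-122 activity so hits act as miR-122 inhibitors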
DENV2 CPE = DENV2-induced cell death inhibition. CPE inhibition, % at 9.99 µM. AID 651640. DENV2-infected cells, cytopathic effect rescue, plate reader. 1.7% of 350,000 active; in the data active means CPE inhibition above about 20%, passing the limit was not always enough; tested in BHK-21 cells
Each line names hits and unclear results; the compound was inactive in the other large screens.

Cc1nc2ccn(Cc3ccccc3)c(=O)c2cc1C(=O)N1CCN(c2ccccc2)CC1	DENV2 CPE 25.6
O=C(C(c1ccccc1)c1ccccc1)N1CCOCC1	miR-122 sensor 213 (no result: DENV2 CPE)
O=C(C1CCOCC1)N1C[C@H]2[C@@H](c3ccccc31)[C@@H](CO)N2C(=O)c1ccccc1	DENV2 CPE 97 (no result: PvdQ acylase)
CCC(=O)Nc1ccc2c(c1)OC[C@H](C)N(C(=O)COC)C[C@@H](C)[C@H](OC)CN(C)C2=O	none (no result: PvdQ acylase, miR-122 sensor)
CC(C)(C)NCC(O)COc1ccccc1C1CCCC1 (stereo not given)	none
c1ccc(CNc2nc(N3CCOCC3)nc(N3CCOCC3)n2)cc1	none (no result: DENV2 CPE)
COCC(=O)N(C)C[C@H]1Oc2ncc(C3=CCCCC3)cc2C(=O)N([C@@H](C)CO)C[C@H]1C	none (no result: PvdQ acylase)
C[C@@H]1CN([C@@H](C)CO)C(=O)c2cc(NC(=O)Nc3ccc(F)cc3)ccc2O[C@@H](C)CCCCO[C@H]1CN(C)Cc1ccc2c(c1)OCO2	DENV2 CPE 22 (no result: PvdQ acylase)
c1cnc2ccc(C(c3nnnn3C3CCCC3)N3CCN(c4nc5ccccc5s4)CC3)cc2c1 (stereo not given)	Statin myotox sup 122 (no result: DENV2 CPE)
CCn1c(CSCc2ccccc2)n[nH]c1=S	none
COc1cccc(C#Cc2cnc3c(c2)C(=O)N([C@H](C)CO)C[C@H](C)[C@@H](CN(C)C(=O)C2CC2)O3)c1	none (no result: PvdQ acylase)
C[C@H](CO)N1C[C@H](C)[C@@H](CN(C)S(=O)(=O)c2ccc(F)cc2)Oc2ccc(N(C)C)cc2C1=O	none (no result: PvdQ acylase)
CCCCCNC(=O)c1ccc2c(=O)[nH]c3c(C(=O)NCC4CCCO4)sc(=S)n3c2c1 (stereo not given)	Statin myotox sup 118 (no result: DENV2 CPE)
O=C(c1ccncc1)N1C[C@H]2[C@@H](c3ccccc31)[C@H](CO)N2C(=O)c1ccccc1F	DENV2 CPE 43 (no result: PvdQ acylase)
CC(C)CC1C(=O)N(Cc2cn(Cc3ccco3)nn2)CCS(=O)(=O)N1Cc1ccc(-c2ccc(Cl)cc2)cc1 (stereo not given)	DENV2 CPE 22.6 (no result: PvdQ acylase)
CCCCN1C(N)=NC[C@@H]1C(C)O (stereo not given in full)	DENV2 CPE 23 (no result: PGC1a acetyl inh, miR-122 sensor)
C/C=C/c1ccc([C@H]2[C@@H](CO)N(C(C)=O)C23CN(C(=O)c2ccc(F)cc2)C3)cc1	none (no result: PvdQ acylase, Statin myotox sup, miR-122 sensor)
O=C(Cc1cccnc1)N[C@@H]1CC[C@@H](CCn2cc(Cc3ccccc3)nn2)O[C@H]1CO	none (no result: PvdQ acylase, miR-122 sensor)
O=C(C(=O)c1cccnc1)c1cccnc1	none (no result: miR-122 sensor)
C/C=C/Cn1c(SCc2ccccc2)nc2c1c(=O)[nH]c(=O)n2C	Statin myotox sup 116.5 (no result: DENV2 CPE)
C/C=C/c1cnc2c(c1)C(=O)N([C@@H](C)CO)C[C@@H](C)[C@H](CN(C)S(=O)(=O)c1ccccc1F)O2	none (no result: PvdQ acylase)
O=C(C1=C[C@H](c2ccc(C(F)(F)F)cc2)C[C@H](OCc2ccc(CO)cc2)O1)N1CCCCCCC1	none (no result: DENV2 CPE)
O=C(Nc1cc(F)ccc1F)N1CCCCN2[C@H](CO)[C@H](c3ccc(-c4ccccc4)cc3)[C@H]2C1	DENV2 CPE 62.0 (no result: PvdQ acylase, Statin myotox sup)
CCC(=O)Nc1ccc2c(c1)C(=O)N(C)C[C@H](OC)[C@@H](C)CN(C(=O)c1ccccn1)[C@H](C)CO2	none (no result: PvdQ acylase, miR-122 sensor, DENV2 CPE)
Clc1ccc(CNc2nc(N3CCOCC3)nc(N3CCOCC3)n2)cc1	miR-122 sensor 129 (no result: DENV2 CPE)
C[C@H]1CN([C@@H](C)CO)C(=O)c2cc(/C=C/c3ccccc3)cnc2O[C@H]1CN(C)Cc1cncnc1	none (no result: PvdQ acylase)
COC(=O)CCC(=O)OC1(C)C(=O)C2=CN(Cc3ccc(OC)cc3)C(c3ccc(OC)cc3)=CC2=C(Br)C1=O (stereo not given)	DENV2 CPE 23
O=C(NCc1ccc(F)cc1)[C@@H]1[C@@H](CO)[C@@H]2Cn3c(cccc3=O)[C@H]1N2C(=O)C1CC1	none (no result: PvdQ acylase, Statin myotox sup, miR-122 sensor)
O=C(CC(c1ccccc1)c1ccccc1)Nc1nn[nH]n1	none (no result: Statin myotox sup, PGC1a acetyl inh, miR-122 sensor)
C/C=C/c1ccc2c(c1)O[C@@H](CN(C)C(=O)CN1CCOCC1)[C@@H](C)CN([C@@H](C)CO)S2(=O)=O	none (no result: PvdQ acylase)
O=C(NCCNC(=O)c1ccc(F)cc1)c1ccc(F)cc1	none (no result: PGC1a acetyl inh)
C[C@H](CO)N1C[C@H](C)[C@H](CN(C)Cc2ccc(C(F)(F)F)cc2)Oc2c(NC(=O)Nc3ccc(F)cc3)cccc2C1=O	none (no result: PvdQ acylase, DENV2 CPE)
C[C@H](CO)N1C[C@H](C)[C@@H](CN(C)C(=O)Nc2cccc3ccccc23)OCCCC[C@H](C)Oc2ccc(NS(=O)(=O)c3cn(C)cn3)cc2C1=O	none (no result: PvdQ acylase)
C[C@@H]1CN([C@@H](C)CO)C(=O)CCCn2cc(nn2)CO[C@@H]1CN(C)Cc1cccc(C(=O)O)c1	DENV2 CPE 30 (no result: PvdQ acylase)
O=C(c1ccccc1)N1CC[C@@H]2[C@H](CO)Nc3ccc(C#CC4CCCCC4)cc3[C@@H]21	none (no result: PvdQ acylase, Statin myotox sup, miR-122 sensor)
CCCNC(=O)c1ccc(CNc2c(N3CCC(C(=O)OCC)CC3)c(=O)c2=O)cc1	Statin myotox sup 133 (no result: DENV2 CPE)
CCC(=O)N(C)C[C@H]1Oc2cc(-c3ccc(OC)cc3)ccc2S(=O)(=O)N([C@@H](C)CO)C[C@H]1C	none (no result: PvdQ acylase)
CN(C)CC(=O)N[C@H]1C=C[C@@H](CC(=O)NCCN2CCCCC2)O[C@@H]1CO	DENV2 CPE 58.6 (no result: PvdQ acylase, miR-122 sensor)
O=C(Nc1ccc(F)cc1)N[C@@H]1C=C[C@@H](CC(=O)N2CCOCC2)O[C@H]1CO	none (no result: PvdQ acylase)
CCCNC(=O)[C@@]1(C)c2ccccc2C(=O)N(Cc2ccc(OC(F)(F)F)cc2)[C@H]1c1ccc(CO)cc1	DENV2 CPE 20 (no result: PvdQ acylase, Statin myotox sup, miR-122 sensor)
O=[N+]([O-])c1ccccc1S(=O)c1ccccc1[N+](=O)[O-]	DENV2 CPE 32 (no result: PvdQ acylase, Statin myotox sup, PGC1a acetyl inh, miR-122 sensor)
CO[C@H]1CN(C)C(=O)c2cc(NC(C)=O)ccc2OC[C@H](C)N(C(=O)CN(C)C)C[C@H]1C	DENV2 CPE 44 (no result: PvdQ acylase, Statin myotox sup, miR-122 sensor)
COc1ccc(NC(=O)CSc2n[nH]c(-c3ccccc3)n2)cc1S(N)(=O)=O	DENV2 CPE 52
CC(C)CC#Cc1ccc([C@H]2[C@H](CO)N3CCCCN(S(=O)(=O)Cc4ccccc4)C[C@@H]23)cc1	none (no result: PvdQ acylase, Statin myotox sup)
C[C@@H]1CN([C@H](C)CO)C(=O)c2cc(NC(=O)Nc3cccc4ccccc34)ccc2O[C@@H]1CN(C)C(=O)Nc1ccc2c(c1)OCO2	DENV2 CPE 33 (no result: PvdQ acylase)
CC(=O)C1=C(O)C(=O)N(Cc2ccco2)C1c1ccccc1F (stereo not given)	none (no result: Statin myotox sup, PGC1a acetyl inh, miR-122 sensor)
CCCCCOC(=O)c1[nH]c2c(c1C)C(=O)CC(c1ccco1)C2 (stereo not given)	miR-122 sensor 121 (no result: DENV2 CPE)
O=C(O)c1cc(O)c2c(c1)C(=O)c1cccc(O)c1C2=O	PGC1a acetyl inh inconclusive, DENV2 CPE 79
COc1ccc(S(=O)(=O)N(C)C[C@H]2OCCCC[C@H](C)Oc3ccc(NC(=O)Nc4ccc5c(c4)OCO5)cc3C(=O)N([C@H](C)CO)C[C@@H]2C)cc1	none (no result: PvdQ acylase)
C[C@@H]1CCCCO[C@H](CN(C)C(=O)NC2CCCCC2)[C@H](C)CN([C@@H](C)CO)C(=O)c2cc(NS(=O)(=O)c3ccc(F)cc3)ccc2O1	DENV2 CPE 51 (no result: PvdQ acylase, Statin myotox sup)
C[C@@H]1CCCCO[C@H](CN(C)Cc2ccncc2)[C@@H](C)CN([C@H](C)CO)C(=O)c2cc(NS(=O)(=O)c3ccccc3)ccc2O1	DENV2 CPE 21 (no result: PvdQ acylase, Statin myotox sup)
